Experimental data published in PubChem BioAssay AID435022 (Sanford-Burnham Center for Chemical Genomics, 2010).
Screen size: about 330,000 compounds; about 1,100 (0.33%) were called active. No stated cut-off is given here; in the data, active means inhibition above about 35%; inactive means the rest. Only a selection was taken, and actives are over-represented in it overall.

assay: lowers stimulated NF-kB luciferase signal in 697 B cells – cell-based, luminescence, uHTS, B-cell NF-kB inhibitor project, primary screen (AID 435022); conditions: 697 B-cell NF-kB luciferase reporter, PMA/ionomycin, 16 h; at 4 µM; active compounds read high

inhibition, inactive:
COc1ccc(CNC(=O)C2CCN(S(C)(=O)=O)CC2)cc1 3.89%, Cc1ccc(-n2ncc3c2CCCC3NC(=O)c2cnccn2)cc1C (stereo not drawn) -27.6%, COCCNC(=O)C1CCN(C(=O)C2CC(=O)N(c3ccc(C)cc3)C2)CC1 (stereo not drawn) -0.961%, O=C(CNC(=O)Cc1ccccc1)NCC(=O)OCC(=O)c1ccccc1Cl 12.5%, CCN1C(=O)[C@H]2[C@@H](c3ccc(C)cc3)N3C(=O)N(c4cccc(Br)c4)C(=O)[C@@]3(CC)[C@H]2C1=O -2.44%, COc1ccc(CNC(=O)C[C@H]2C[C@H](C(=O)N3CCOCC3)[C@@]3(C)c4[nH]c5cc(CCC(=O)N(C)C)ccc5c4CCN3C2=O)cc1OC 11.5%, O=c1oc(-c2ccccc2NS(=O)(=O)c2ccc(Cl)cc2)nc2ccccc12 6.5%, CC(=O)c1nc(N2C(=O)C3CC=C(C)CC3C2=O)sc1C (stereo not drawn) 23.1%, COc1ccccc1OCc1nnc(SCC(N)=O)n1-c1ccccc1 -18.9%, Cc1cc(C(F)(F)F)nc(SCC(=O)Nc2nccs2)n1 -18.2%, COc1cc(F)c(C2=CC(=O)CC(C)(C)C2)cc1F 4.27%, Cc1c(Cl)cnc(NC(=O)COC(=O)C2CCCC2)c1Cl 2.7%, CCn1c(O)c(N=NC(=O)c2cccc(S(=O)(=O)N3CCCCC3)c2)c2ccccc21 -4.54%, C=CCC[C@@H](Cc1ccc(F)cc1)C(=O)O[C@H](CNC(=O)[C@H](CC=C)CC(=O)N(CCO)Cc1ccccc1)c1ccccc1 1.62%, COC(=O)c1cc(OC)c(OC)cc1NC(=O)C1CCCO1 (stereo not drawn) 6.92%, CN(C)CCCn1c(SCCN2C(=O)c3ccccc3C2=O)nc2ccccc2c1=O -8.89%, COc1ccc(NC(=O)c2sccc2SCC#N)cc1 0.298%, O=C(COC(=O)c1ccc([N+](=O)[O-])cc1Cl)NC(=O)c1ccccc1 -5.46%, Cn1c(CCc2ccccc2)nnc1SCC(N)=O -1.05%, O=C(c1ccco1)N1CCN(CC(=O)N(C2CCCCC2)C2CCS(=O)(=O)C2)CC1 (stereo not drawn) -18.1%, CN(C(=O)CC(NC(=O)c1ccccc1)(c1ccccc1)c1ccccc1)c1ccccc1 12%, N=c1n(CCc2ccccc2)c2ccccc2n1Cc1ccccc1F -56.4%, COc1ccc(CNC(=O)C2CCCC2)cc1 9.55%, CC(=O)c1c(C)[nH]c(C(=O)COC(=O)c2cccc(S(=O)(=O)N(C)c3ccccc3)c2)c1C -50%, COc1ccc2[nH]c(C(=O)N/N=C/c3cc(OC)c(OC)c(OC)c3)cc2c1 -5.61%, O=C(Cc1ccccc1)N1CCN(S(=O)(=O)c2ccc([N+](=O)[O-])cc2)CC1 4.38%, CCCNC(=O)c1ccc(N2CCC3(CC2)CC(c2ccc(Cl)cc2)=NO3)c([N+](=O)[O-])c1 -1.96%, CCOC(=O)c1c(C)n(C)c2ccc(OC)c(NS(=O)(=O)CC)c12 -4.31%, CC1(C)Oc2ccc3ccc(=O)oc3c2/C(=C/NCCO)C1=O 5.05%, COc1ccc(C(=O)NC2CC(C)(C)Cc3c2cnn3-c2ccccc2C)o1 (stereo not drawn) 4.57%, CN1CCN(CCCCOc2ccccc2-c2ccccc2)CC1 -15%, O=C(Nc1cccnc1)c1cc([N+](=O)[O-])ccc1Cl 12.2%, NC(=O)CC(NC(=O)Cc1cccc2ccccc12)c1ccc(NCc2cc(F)ccc2F)c([N+](=O)[O-])c1 (stereo not drawn) 9.25%, S=C(c1ccc(-c2ccccc2)o1)N1CCCCC1 -134%, CC1CCCCN1C(=O)Cn1c(=O)oc2cc(S(=O)(=O)N3CCCCC3)ccc21 (stereo not drawn) 4.87%, c1ccc(Cc2cc[n+](Cc3ccccc3)cc2)cc1 -7.68%, COc1ccc(CNC(=O)C2CCC(CNc3c(N4CCOCC4)c(=O)c3=O)CC2)cc1 (stereo not drawn) -4.3%, CCOC(=O)CSc1nnc(CNC(=O)c2cccs2)n1-c1ccccc1 9.72%, CNc1ccc([N+](=O)[O-])cc1C(=O)O -7.67%, O=C(O)CCn1c(Cc2ccccc2)nc2ccccc21 5.45%, CCOc1ccc(/C=C2\SC(=S)N(NC(=O)c3ccncc3)C2=O)cc1OC -7.88%, O=C(NCCCN1CCOCC1)c1cc(-c2cccc(O)c2)on1 14.1%, CN(Cc1nc(-c2cnccn2)no1)Cc1n[nH]c2c1CCCCC2 2.89%, CC1CCN(C(NC(=O)c2ccco2)C(=O)c2ccccc2)CC1 (stereo not drawn) -1.98%, COc1ccc(NC(=O)CSc2nc(SC)ns2)c(OC)c1 -40%, COc1cc(NC(=O)C2CC(c3ccccc3O)=NO2)c(OC)cc1Cl (stereo not drawn) 10.9%, COc1cc(C(=O)NCc2nnc(SCC(=O)c3ccc(Cl)cc3)o2)cc(OC)c1OC 7.7%, Cc1ccc(C)c(OCC(=O)NNC(=O)C2CCC2)c1 0.932%, CCCCCCCCCCOC(=O)C[N+](C)(C)CC1CCCCC1O (stereo not drawn) 10.5%, Cc1cc(C(=O)O)c(S(C)(=O)=O)s1 4.07%, CCOc1ccccc1C1CC(c2ccc(Cl)cc2)Nc2nc(N)nn21 (stereo not drawn) -1.91%, Cc1nc2ccccc2c(=O)n1-c1ccc(F)c(NC(=O)c2cccs2)c1 -10.2%, COc1cc2c(cc1OC)CN(C(=O)c1cc(=O)c3ccccc3o1)CC2 -14.7%, O=C(Nc1ccc2c(c1)OCO2)C1CC(c2c(F)cccc2Cl)=NO1 (stereo not drawn) 10.7%, COc1ccc2cc(CCl)c(Cl)nc2c1 -1.58%, O=C(Nc1ccc2c(c1)OCO2)c1ccc(N2C(=O)c3ccccc3C2=O)cc1 -7.07%, CCCCc1nnc(NC(=O)CSc2nc(N)cc(=O)[nH]2)s1 13.3%, COc1ccc(CNC(=O)c2ccc(Br)s2)cc1OC -2.07%, O=C(NCc1ccccc1CN1CCCC1)C1CCN(S(=O)(=O)c2ccc(Cl)cc2)CC1 -7.16%, CCOC(=O)C1CCN(C(=O)C2CCCN(S(=O)(=O)c3ccc(OC)c(Cl)c3)C2)CC1 (stereo not drawn) -44.7%, CNC(=O)c1csc(Cc2c(Cl)sc3ccc(Cl)cc23)n1 -20.2%, CC(C)(C)c1cnnn1-c1ccc([N+](=O)[O-])cc1 12.8%, CN(C)S(=O)(=O)c1ccc(N2CCCC2)c(C(=O)Nc2ccc(Br)cc2F)c1 9.57%, CCOC(=O)N1CCN(S(=O)(=O)c2ccc(-n3cnnn3)cc2)CC1 -11.9%, C=CC1=C(C(=O)O)N2C(=O)[C@@H](NC(=O)/C(=N/OCC(=O)O)c3csc(N)n3)[C@H]2SC1 21.7%, CC(=O)c1nc2ccccc2n1Cc1ccccc1 3.31%, COc1cc(/C=C2/SC(=S)N(Cc3ccccc3)C2=O)cc(OC)c1O 18.2%, C[C@@]12C(=O)N(c3cccc(Br)c3)C(=O)N1[C@H](c1ccc(Cl)cc1)[C@@H]1C(=O)N(C3CCCCC3)C(=O)[C@@H]12 -15.6%, CCOC(=O)C1CCN(C(=O)C2(NC(=O)Nc3cccc(F)c3)CCCCC2)CC1 14%, Cn1c(-c2ccc(F)cc2)cc2onc(-c3ccccc3Cl)c2c1=O -275%, CCc1ccc(CNC(=O)CCc2nc(-c3cccs3)no2)cc1 -6.74%, CC(C)(C)c1ccc(OC2=CS(=O)(=O)c3ccccc32)cc1 -29.9%, O=C1Nc2ccc(Br)cc2/C1=N/N=C/C1=C(N2CCOCC2)C(=C\c2ccccc2)/CC1 13.3%, CC(=O)Nc1ccc(S(=O)(=O)NC2(C(F)(F)F)C(=O)Nc3c2c(=O)[nH]c(=O)n3Cc2ccccc2)cc1 (stereo not drawn) 3.75%, Cc1cccc(Nc2nc(NCCO)nc(N3CCCC3)n2)c1 4.82%, COc1ccc(C(=O)n2nc(C)c(Br)c2C)cc1OC -0.0717%

inhibition, active:
O=C(C1CCC1)N1CCN(S(=O)(=O)c2ccc([N+](=O)[O-])cc2)CC1 38.2%, COC(=O)C1=C(C(=O)c2ccc(C)cc2)C(c2ccccc2)n2nnnc2N1 (stereo not drawn) 36.7%, CCOC(=O)c1cc2c(=O)n3ccccc3nc2n(CC(C)C)c1=NC(=O)c1c(-c2c(F)cccc2Cl)noc1C 36.5%, C=CCSc1nc(N)cc(=O)[nH]1 36.8%, Cn1c(=O)cc(SCC(=O)N2CCCC2)c2cc(Cl)ccc21 52.4%, CCNC(=O)CCc1nc(-c2ccc(C(C)(C)C)cc2)no1 87.2%, O=C(O)COc1ccc(-c2nccc(-c3cccs3)n2)cc1 73.8%, Cc1cccc(C(=O)Nc2ccc(CC(=O)O)cc2)c1 40.2%, C=CCOc1ccc(/C=C2\SC(=S)N(CCC(=O)O)C2=O)cc1 62.4%, O=C(CN1C(=O)c2ccccc2S1(=O)=O)N1CCc2ccccc21 62.7%, CC(C)C[C@@H](N)c1nnc(SCC(=O)c2ccc(Cl)cc2)o1 67.6%, Cn1nccc1C(=O)NC1CCCc2c1cnn2-c1ccc(F)cc1F (stereo not drawn) 36.2%, Cn1c(=O)n(C)c2cc(C(=O)Nc3ccc4c(c3)OCO4)ccc21 37.8%, CCOc1ccc(C(c2c(C)[nH][nH]c2=O)c2c(C)[nH][nH]c2=O)cc1OCC 35.5%, CCCc1nc2c(C)cc(-c3nc4ccccc4n3C)cc2n1Cc1ccc(-c2ccccc2C(=O)O)cc1 44.7%, C[C@@H]1C[C@@H]2O[C@H]2/C=C\C=C\C(=O)Cc2c(Cl)c(O)cc(O)c2C(=O)O1 83.8%, O=C(NC(Nc1nc2ccc([N+](=O)[O-])cc2s1)(C(F)(F)F)C(F)(F)F)c1ccccc1 99.5%
